# Measured values as given in PubChem BioAssay AID1203 (The Scripps Research Institute Molecular Screening Center, 2008).
# The whole screen tested about 200,000 compounds, of which about 80 (0.04%) were called active. Shown is part of a subset that was picked to be rich in actives. Unmarked numbers belong to inactive results.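 The calls were made as follows: active = activation above the mean across all tested compounds plus 3 SD, cutoff set per campaign (cut at about 5.5% in these data); inactive = the rest.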
# Assay: Hsp70 promoter-driven reporter induction – cell-based, HeLa, Hsp70 promoter luciferase, luminescence, 10 µM, primary screen (AID 1203);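 also: 100% = MG132 at 30 µM as the positive control and 0% = DMSO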
# Settings: at 10 µM, active compounds read high, scaled: vehicle 0, proteasome-inhibitor control 100%
row,SMILES,activation
1,CCn1cc(C(=O)Nc2cc(C)ccc2C)c(=O)c2ccc(C)nc21,-0.16%
2,COc1ccc(C(=O)CSc2nnnn2C)c(OC)c1,0.02%
3,COc1ccccc1C(c1nnnn1CC1CCCO1)N1CCN(c2ccccc2)CC1 (stereo unspecified),-0.43%
4,CCOC(=O)NC(=O)CSc1nnc(SCCC(=O)O)s1,-0.37%
5,CCc1ccccc1NC(=O)CN(C)C(=O)COc1ccc(C)nc1[N+](=O)[O-],-0.28%
6,Cc1ccc(Cl)c(NC(=O)CN(C)CC(=O)Nc2ccc(F)c(F)c2F)c1Cl,-0.39%
7,Cc1cc(Cl)ccc1OCCCC(=O)NCc1ccncc1,0.28%
8,O=C(/C=C/Sc1ncn[nH]1)c1ccc(Cl)cc1,26.9% (active)
9,CC(=O)Nc1nc2ccccc2n1Cc1ccc(C)cc1,-0.13%
10,CCCC(C)C(=O)OCC(=O)Nc1c(Br)cc(C)cc1Br (stereo unspecified),-0.19%
11,CN1C(=O)/C(=C/c2ccc(C(=O)NC3CCCC3)cc2)Oc2ccccc21,0.12%
12,CCCOC1CCCN(Cc2cn(C)nc2-c2ccccc2F)C1 (stereo unspecified),-0.04%
13,Cn1c(=O)cc(OCC(=O)N2CCN(c3ccccc3F)CC2)c2ccccc21,0.82%
14,NS(=O)(=O)c1cccnc1Nc1cccc(Cl)c1,0.75%
15,COc1ccc(CC(NC(C)=O)C(=O)NC2CCN(C(=O)c3ccc(OC)c(OC)c3)CC2)cc1OC (stereo unspecified),-0.19%
16,COc1ccc(NC(=O)/C(C#N)=C\c2cc(OC)c(OCc3ccc(C(=O)O)cc3)cc2Br)cc1,-0.51%
17,CC1CN/C(=C\C(=O)c2ccc(Br)cc2)C(=O)N1 (stereo unspecified),-0.31%
18,CC(C)(C)c1ccc(NC(=O)COC(=O)CCc2nc3ccccc3c(=O)[nH]2)cc1,-0.35%
19,O=C(CN1CCCCC1)Nc1ccccc1Cl,-0.18%
20,C/C(=N/OC(=O)c1c(-c2c(F)cccc2Cl)noc1C)c1cnccn1,-0.36%
21,CCOC(=O)NN1C(=O)c2ccccc2NC1c1ccccc1O (stereo unspecified),-0.07%
22,COc1ccc2c(CC(=O)OCC(=O)Nc3ccccc3[N+](=O)[O-])coc2c1,-0.38%
23,O=C(COC(=O)CCc1ccc(S(=O)(=O)N2CCOCC2)cc1)Nc1cccc(Cl)c1,-0.33%
24,C/C(CC(=O)N1CCN(C=O)CC1)=N\NC(=O)c1ccc(Br)cc1,-0.22%

row,SMILES,activation
1,CCN(CC)Cc1nc2sc(C)c(C)c2c(=O)[nH]1,-0.4%
2,Cc1ccc(N(C(=O)c2sc(C)nc2C)C(C(=O)NC(C)(C)C)c2ccncc2)cc1 (stereo unspecified),-0.38%
3,CC(=O)Nc1ccc(C(=O)OCC(=O)Nc2ccc([N+](=O)[O-])cc2C(F)(F)F)cc1,-0.04%
4,COc1cccc(OCc2cc(/C=N/NC(=O)c3nc(Cl)c(Cl)c(N)c3Cl)ccc2OC)c1,-0.07%
5,CC(=O)c1ccc(NC(=O)C(C)N(C)CC(=O)Nc2ccccc2Cl)cc1 (stereo unspecified),-0.06%
6,COc1ccc(/C=N/N=C/c2c[nH]c(=O)c(C#N)c2Nc2ccccc2)cc1,-0.38%
7,Cc1cccc(C)c1NC(=S)N(Cc1cccnc1)Cc1ccccc1Cl,-0.11%
8,COc1ccc(COC(=O)N/N=C(\C)CC(=O)Nc2ccc(Cl)cc2)cc1,-0.38%
9,CCN(CC)S(=O)(=O)c1ccc(NC(=O)c2cccnc2Cl)c(NC(=O)c2cccnc2Cl)c1,-0.26%
10,COc1ccc(C)cc1S(=O)(=O)N(CC(=O)Nc1cccc([N+](=O)[O-])c1)c1ccc(C)cc1,-0.49%
11,COc1ccc(-c2nc(N)sc2C2(O)C(=O)Nc3c(Br)cc(F)cc32)cc1OC (stereo unspecified),-0.09%
12,COCCn1c(C)cc(C(=O)CSc2nc3ccccc3c(=O)n2C(C)COC)c1C (stereo unspecified),8.58% (active)
13,Cc1ccc(NC(=O)c2cccnc2C(=O)Nc2ccc(C)cc2)cc1,-0.14%
14,O=C(CC(=O)N/N=C\c1ccc(F)cc1)NCCc1ccccc1,-0.23%
15,Cc1ccc(C(=O)NCC(=O)O)s1,0.11%
16,N#C/C(=C/c1ccc(N2CCCCC2)o1)C(=O)NCCc1c[nH]c2ccccc12,-0.42%
17,O=S(=O)(c1ccc2c(c1)OCCO2)N1CCc2ccccc21,0.08%
18,Cc1ccc(N(CC(=O)Nc2cc(C)cc(C)c2)S(=O)(=O)c2cccc3nonc23)cc1,-0.31%
19,NC(=O)C[C@@H]1NC(=O)CNC(=O)c2cc([N+](=O)[O-])cc(I)c2NCCC(C(N)=O)NC1=O (stereo partly specified),0.03%
20,Cc1ccc(-c2ccc(/C=N/NC(=O)CN3CCOCC3)o2)cc1[N+](=O)[O-],-0.19%
21,CN(C)c1ccc(C(CNC(=O)c2ccc(F)cc2)c2c[nH]c3ccccc23)cc1 (stereo unspecified),-0.32%
22,CCC(C)(C(=O)Nc1ccccc1C)N(C(=O)CNC(C)=O)c1ccc(C)cc1 (stereo unspecified),-0.25%
23,CN(C)C(=O)N1CCNCC1,-0.1%
24,Cc1cccc(NC(=S)NC(=O)c2ccc(Br)o2)c1,0.26%

row,SMILES,activation
1,CCNC(=O)NNC(=O)C1CC(c2cccs2)=NO1 (stereo unspecified),-0.44%
2,O=Cc1cn(Cc2ccccc2)nc1-c1cccnc1,-0.04%
3,COc1ccc(CS(=O)/C(Cl)=C(/Cl)C(=O)Nc2ccc(OC)nc2)cc1 (stereo unspecified),20% (active)
4,Cc1nc(S(=O)(=O)c2ccc(Br)cc2)nc2c1CCC2,-0.24%
5,O=C(Nc1ccccc1Cl)c1ccc2nsnc2c1,0.16%
6,CCN(CC)C(=O)C(=O)Nc1cccc(Br)c1,-0.16%
7,COc1ccc(C(CC(=O)c2ccccc2)S(=O)(=O)c2ccccc2)cc1 (stereo unspecified),-0.26%
8,O=C(NCc1ccccc1Cl)C1CCC(CNc2c(N3CCCCC3)c(=O)c2=O)CC1 (stereo unspecified),0.08%
9,C=CCN(c1ccc(Cl)cc1)S(=O)(=O)c1cccc(C(=O)OCC(=O)N(C)C)c1,-0.3%
10,CC(C)CN(C(=O)CN1CCN(S(=O)(=O)c2ccccc2)CC1)c1c(N)n(CC(C)C)c(=O)[nH]c1=O,0.23%
11,O=C(Nc1nc(-c2cccnc2)cs1)c1ccccc1F,0.2%
12,CC(=O)c1ccccc1NC(=O)CC1(CC(=O)O)CCCCC1,-0.11%
13,CCNc1nc(NC(C)C)nc(N2CC(=O)N(CC(=O)OCC)C2=N)n1,-0.19%
14,COCc1c(C(=O)OCc2c(C)noc2C)oc2ccccc12,0.25%
15,CCCC1CCC(=NNC(=S)NCCc2ccccc2)CC1 (stereo unspecified),-0.28%
16,COc1ccc(NC(=O)COC(=O)c2ccc(NS(=O)(=O)/C=C/c3ccccc3)cc2)cc1,-0.47%
17,Cc1ccc(C)c(-n2cc(CN3CCN(C(=O)c4ncn[nH]4)CC3)c(-c3ccccc3)n2)c1,-0.1%
18,Cc1cccc(OCC(O)CN2CCN(CCN3C(=O)c4cccc5cccc(c45)C3=O)CC2)c1C (stereo unspecified),-0.21%
19,COc1ccc(CNC(=O)C2CCN(S(C)(=O)=O)CC2)cc1,-0.22%
20,O=C(NC1CCc2ccccc21)C12CN(Cc3ccccc3)CC1C(c1cccc([N+](=O)[O-])c1)=NO2 (stereo unspecified),-0.09%
21,CCOC(=O)C/C(C)=N\Nc1ccc([N+](=O)[O-])cc1[N+](=O)[O-],0.04%
22,N=C1C(=O)OCC1c1ccccc1NC(=O)CN1CCCCC1 (stereo unspecified),-0.34%
23,CC1CCN(C(=S)c2cccc([N+](=O)[O-])c2)CC1,-0.04%
24,O=C(NCCOCc1ccc(Cl)cc1)c1ncn[nH]1,-0.36%

row,SMILES,activation
1,C/C(=N\NC(=O)CCn1nc(C)cc1C)C(C)(C)C,-0.13%
2,CN(C)c1ccc(C2Nc3ccccc3C(=O)N2NS(=O)(=O)c2ccccc2)cc1 (stereo unspecified),-0.44%
3,CCOc1ccc(N2CC(C(=O)NCCN3C(=O)S/C(=C\c4cccnc4)C3=O)CC2=O)cc1 (stereo unspecified),-0.14%
4,O=C1Oc2ccccc2C(=O)/C1=C/c1ccccc1O,-0.37%
5,CCN1CCN(C(=O)CN(C)S(=O)(=O)c2ccc3ccccc3c2)CC1,-0.21%
6,COc1ccc(C/C(C)=N/NC(=O)c2ccncc2)cc1,-0.08%
7,C/C(=N\Nc1ncc(Cl)cc1Cl)c1cccs1,-0.17%
8,CNC(=S)N1CCN(c2ccccn2)CC1,0.23%
9,COC(=O)CN1C(=S)N(c2ccccc2)C(=O)C1CC(=O)Nc1ccc(Cl)cc1 (stereo unspecified),-0.13%
10,Cc1ccc(CN2CCN(Cc3ccc4ncccc4c3)CC2CCO)cc1 (stereo unspecified),-0.4%
11,CSCCC(=O)N1CCCC(CNC(=O)c2ccccc2Cl)C1 (stereo unspecified),-0.44%
12,CCN(CC)CCN(C(=O)c1cccc([N+](=O)[O-])c1)c1nc2ccc(OC)cc2s1,-0.15%
13,C=CCn1cc(C(=O)NCc2ccc(Cl)cc2)c(=O)c2cc(S(=O)(=O)N(CC)CC)ccc21,-0.11%
14,COc1ccc(NC(=O)CSc2nnc(-c3ccccc3F)n2C2CC2)cc1S(N)(=O)=O,-0.2%
15,CC(NC(=O)CC1SC(N)=NC1=O)c1ccccc1 (stereo unspecified),-0.02%
16,COc1ccc(NC(=O)/C(Cl)=C(/Cl)S(=O)Cc2ccc(C)cc2)cn1 (stereo unspecified),24.9% (active)
17,COc1ccc(NC(=S)NCCNC(C)=O)cc1,0.67%
18,Cc1cc(C)c(OCCN2CC(C)OC(C)C2)c(Br)c1 (stereo unspecified),-0.19%
19,CCCNCc1cc(OCC)c(OCC(=O)Nc2ccccc2)cc1Br,-0.15%
20,O=S(=O)(N1CCCCC1)N1CCNCC1,-0.19%
21,Cc1cccc(CSc2nnc(C)c(=O)n2N)c1,-0.18%
22,CC(=O)N1CCN(CC(=O)Nc2ccc(SC(F)F)cc2)CC1,-0.16%
23,NS(=O)(=O)c1ccc(N=Cc2ccc(Br)s2)cc1,-0.31%
24,C/C(=N\NC(=O)CNc1cccc2ccccc12)c1ccc(Br)s1,-0.39%
